# Assay results taken from PubChem BioAssay (Tox21).
# Values joined by “and” are separate entries in the source; they are usually repeats but may differ in a detail not shown here. Equal values may be shown once. Inconclusive results are not listed. A call without a number means that no potency is given here. Active and inactive are the calls of the source. The call rests on the fitted dose curve; in most records, active means well fitted cell-killing curve with a large enough effect in the repeat runs; inconclusive means weak or mixed curves, or effect the other way; inactive means flat fitted curve, though single readings scatter.
# Assay: cAMP Responsive Elements (CRE) small molecule antagonists, cell-based qHTS assay: qHTS cell viability counter screen (AID 2060913); further: nearly all actives have a fitted effect of over 40% in size
# Conditions: CRE-bla HEK293T viability, CellTiter-Glo luminescence, 5 h; series mostly up to 92.4 µM
# In short: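 Viability of NKH477-stimulated (0.25 uM final) CRE-bla HEK293T cells is measured by CellTiter-Glo luminescence following 3 hrs compound exposure at 37 C.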
# Potency means the concentration at half of the fitted maximal effect.
row,Compound,Potency
1,O=NN(CCCl)C(=O)NC1CCCCC1,inactive
2,CCN(CC)c1ccc2c(c1)Oc1cc(N(CC)CC)ccc1C21OC(=O)c2ccccc21,inactive
3,CCC(=O)OCc1ccccc1,inactive
4,CCOC(=S)SSC(=S)OCC,inactive
5,CC1(C)[C@H]2CC[C@]1(C)C(=O)C2,inactive
6,CC/C(C)=N\O[Si](C)(O/N=C(\C)CC)O/N=C(\C)CC,inactive
7,c1ccc2c(c1)-c1ccc3ccc4cccc5cc-2c1c3c45,inactive
8,Cc1onc(-c2ccccc2)c1C(=O)Cl,inactive
9,O=C(O)C(c1ccc(Cl)cc1)c1ccc(Cl)cc1,inactive
10,CN(C)CCCCl,inactive
11,CCn1nc(C(=O)O)c(=O)c2cc3c(cc21)OCO3,inactive
12,CC(C)OC(=O)C(C)N(C(=O)c1ccccc1)c1ccc(F)c(Cl)c1 (stereo not given),inactive
13,CC(=O)[C@H]1CC[C@H]2[C@@H]3C[C@H](C)C4=CC(=O)CC[C@]4(C)[C@H]3[C@@H](O)C[C@]12C,inactive
14,COc1cc(Cl)ccc1Cl,inactive
15,CN1Cc2cc(C(=O)N3CCC(C4CCNCC4)CC3)ccc2N[C@@H](CC(=O)O)C1=O,inactive
16,OCC1CCC(CO)CC1 (stereo not given),inactive
17,CC(=O)[C@@]1(O)CC[C@H]2[C@@H]3C[C@H](C)C4=CC(=O)C=C[C@]4(C)[C@@]3(F)[C@@H](O)C[C@@]21C,inactive
18,CC(C)N=C=NC(C)C,inactive
19,CCCOCC(C)OCC(C)O (stereo not given),inactive
20,CCCCCCCCCCCCc1ccccc1O,53.8 µM (active) and 32 µM (active)

row,Compound,Potency
1,CC(C)(C)OC=O,inactive
2,Cc1cc(C)c(/C=C2\C(=O)Nc3ccccc32)[nH]1,inactive
3,CC(=O)CCc1ccccc1,inactive
4,CCOc1ccc(NC(=O)CC(C)O)cc1 (stereo not given),inactive
5,Cc1ccc(O)c(N)c1,inactive
6,CCn1cc(C(=O)O)c(=O)c2cc(F)c(N3CCNC(C)C3)c(F)c21 (stereo not given),inactive
7,C=CCOc1cc(Cl)ccc1C(=O)NCCN(CC)CC,inactive
8,Cc1ccc2sc3cccc(C)c3c2c1,inactive
9,CC(C)OC(=O)C(O)(CC(=O)O)CC(=O)O,inactive
10,N#C/C(=C1\SCC(c2ccccc2Cl)S1)n1ccnc1 (stereo not given),inactive
11,CN1C(CCl)Nc2cc(Cl)c(S(N)(=O)=O)cc2S1(=O)=O (stereo not given),inactive
12,CCCCCCCCc1ccc(S(=O)(=O)O)cc1,inactive
13,CCCC/C=C/C=C\C=O,inactive
14,CCCCCCCCCCCCCCCC(=O)OC[C@H](O)[C@H]1OC(=O)C(O)=C1O,inactive
15,C1CCCNCC1,inactive
16,CC(C)CCCCCCCOC(=O)CCCCC(=O)OCCCCCCCC(C)C,inactive
17,CCCCCCOC(=O)C(C)CC (stereo not given),inactive
18,Cc1ccc(C)c(O)c1,inactive
19,CCc1cccc(C)c1,inactive
20,CCCCOCCOCCOC(C)=O,inactive

# Assay: cAMP Responsive Elements (CRE) small molecule agonists, cell-based qHTS assay: qHTS cell viability counter screen (AID 2060914);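 further: viability read after 3 h of compound exposure; nearly all actives have a fitted effect of over 50% in size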
# Conditions: CRE-bla HEK293T viability, CellTiter-Glo luminescence, 5 h; series mostly up to 92.4 µM
# In short: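 CRE-bla HEK 293T cells, plated 18 h at 37 °C, were exposed to compounds for 3 h at 37 °C/5% CO2. Viability was then measured in the same wells by CellTiter-Glo luminescence after 30 min at room temperature.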
row,Compound,Potency
1,O=NN(CCCl)C(=O)NC1CCCCC1,inactive
2,CCN(CC)c1ccc2c(c1)Oc1cc(N(CC)CC)ccc1C21OC(=O)c2ccccc21,inactive
3,CCC(=O)OCc1ccccc1,inactive
4,CCOC(=S)SSC(=S)OCC,inactive
5,CC1(C)[C@H]2CC[C@]1(C)C(=O)C2,inactive
6,CC/C(C)=N\O[Si](C)(O/N=C(\C)CC)O/N=C(\C)CC,inactive
7,c1ccc2c(c1)-c1ccc3ccc4cccc5cc-2c1c3c45,inactive
8,Cc1onc(-c2ccccc2)c1C(=O)Cl,inactive
9,O=C(O)C(c1ccc(Cl)cc1)c1ccc(Cl)cc1,inactive
10,CN(C)CCCCl,inactive
11,CCn1nc(C(=O)O)c(=O)c2cc3c(cc21)OCO3,inactive
12,CC(C)OC(=O)C(C)N(C(=O)c1ccccc1)c1ccc(F)c(Cl)c1 (stereo not given),inactive
13,CC(=O)[C@H]1CC[C@H]2[C@@H]3C[C@H](C)C4=CC(=O)CC[C@]4(C)[C@H]3[C@@H](O)C[C@]12C,inactive
14,COc1cc(Cl)ccc1Cl,inactive
15,CN1Cc2cc(C(=O)N3CCC(C4CCNCC4)CC3)ccc2N[C@@H](CC(=O)O)C1=O,inactive
16,OCC1CCC(CO)CC1 (stereo not given),inactive
17,CC(=O)[C@@]1(O)CC[C@H]2[C@@H]3C[C@H](C)C4=CC(=O)C=C[C@]4(C)[C@@]3(F)[C@@H](O)C[C@@]21C,inactive
18,CC(C)N=C=NC(C)C,inactive
19,CCCOCC(C)OCC(C)O (stereo not given),inactive
20,CCCCCCCCCCCCc1ccccc1O,60.3 µM (active) and 54.5 µM (active)

row,Compound,Potency
1,CC(C)(C)OC=O,inactive
2,Cc1cc(C)c(/C=C2\C(=O)Nc3ccccc32)[nH]1,inactive
3,CC(=O)CCc1ccccc1,inactive
4,CCOc1ccc(NC(=O)CC(C)O)cc1 (stereo not given),inactive
5,Cc1ccc(O)c(N)c1,inactive
6,CCn1cc(C(=O)O)c(=O)c2cc(F)c(N3CCNC(C)C3)c(F)c21 (stereo not given),inactive
7,C=CCOc1cc(Cl)ccc1C(=O)NCCN(CC)CC,inactive
8,Cc1ccc2sc3cccc(C)c3c2c1,inactive
9,CC(C)OC(=O)C(O)(CC(=O)O)CC(=O)O,inactive
10,N#C/C(=C1\SCC(c2ccccc2Cl)S1)n1ccnc1 (stereo not given),inactive
11,CN1C(CCl)Nc2cc(Cl)c(S(N)(=O)=O)cc2S1(=O)=O (stereo not given),inactive
12,CCCCCCCCc1ccc(S(=O)(=O)O)cc1,inactive
13,CCCC/C=C/C=C\C=O,inactive
14,CCCCCCCCCCCCCCCC(=O)OC[C@H](O)[C@H]1OC(=O)C(O)=C1O,inactive
15,C1CCCNCC1,inactive
16,CC(C)CCCCCCCOC(=O)CCCCC(=O)OCCCCCCCC(C)C,inactive
17,CCCCCCOC(=O)C(C)CC (stereo not given),inactive
18,Cc1ccc(C)c(O)c1,inactive
19,CCc1cccc(C)c1,inactive
20,CCCCOCCOCCOC(C)=O,inactive
